# Target: Interleukin-8 (IL8, CXCL8), C-terminal His-tagged (Homo sapiens, UniProt P10145 SEQ:1-72)
# Assay: competition; competition TR-FRET
# Settings: tags: C-terminal 6xHis (Sino Biological); ssRNA; 2'-F G, 2'-OMe A/C/U, 5' C6NH2, 3' idT
# Protocol: Activity of each of these variants were tested using a time resolved competition TR-FRET assay in which the labeled parent Aptamer 3 was competed with increasing concentrations of unlabeled variants for binding to IL8 (FIG. 14). Briefly, 2-fold dilutions of thermally equilibrated aptamers were made in TR-FRET Buffer (50 mM MOPS, pH 7.4, 125 mM NaCl, 5 mM KCl, 50 μM CHAPS, 0.1 mg/mL BSA, 1 mM CaCl₂, and 1 mM MgCl₂). 5 μL of aptamer or control solution was added to 5 μl mix of 10 nM C-terminal His-tagged-IL8, 60 nM ALEXA FLUOR® 647-labeled Aptamer, and 5 nM anti-His-Eu (Perkin Elmer) in a black wall low volume 384 well plate (Greiner). For control, 5 μl of 1000-fold excess of unlabeled parent aptamer or 5 μl TR-FRET buffer alone was added to the mix of ALEXA FLUOR® 647-labeled aptamer, His-IL8, and anti-His-Eu. The plate was covered with a plate seal and subsequently incubated in the dark for 1 hour at room temperature. The plate was read on a Biotek CYTATION™ 5 plate reader. […]
# To better understand the sequence requirements and confirm the stem structures of members of the Aptamer 8 family as determined from sequence covariation analysis from both the primary and secondary (degenerate) selections, a series of variants which included mutations and deletions to the predicted stems (Tables 45 and 46) were synthesized and screened. […]
row,Sequence,binding signal [fold worse than Aptamer 8]
1,CGGUGGGAAAUGUGAGAUGGGUUACCG,~2.5
2,CGGCGGGAAAUGUGAGAUGGGUUGCCG,~2.5

# From patent US20210230599, “STEM-LOOP COMPOSITIONS AND METHODS FOR INHIBITING INTERLEUKIN-8” (VITRISA THERAPEUTICS, INC., published 2021)
